# G9a block = qHTS Assay for Inhibitors of Histone Lysine Methyltransferase G9a | Histone-lysine N-methyltransferase EHMT2 (Homo sapiens), Q96KQ7 | G9a H3K9 monomethylation, AlphaScreen, 2 h | Potency, µM (series often up to 102 µM), for the others: at the top dose activity, negative = inhibition, most hits filed as inhibitors | hit rate 8.8% among 350,000; note: potency is the fitted concentration of half-maximal effect; % is set by controls: 0 for no effect and ±100 for the full control effect; nearly all actives have a fitted effect of over 75% in size
# Target sequence (Q96KQ7 913-1193 limits assumed): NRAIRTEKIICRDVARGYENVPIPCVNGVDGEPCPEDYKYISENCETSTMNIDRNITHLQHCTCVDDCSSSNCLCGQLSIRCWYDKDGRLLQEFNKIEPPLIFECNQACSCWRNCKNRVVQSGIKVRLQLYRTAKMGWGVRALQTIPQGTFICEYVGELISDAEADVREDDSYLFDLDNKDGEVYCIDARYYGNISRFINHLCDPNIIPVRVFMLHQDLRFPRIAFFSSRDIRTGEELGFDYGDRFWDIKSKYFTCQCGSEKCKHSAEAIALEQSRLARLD
#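 Using a bead-based AlphaScreen, monomethylated H3K9 product from 2 h room-temperature reactions (G9a 20 nM, peptide 500 nM, SAM 20 uM) was detected with 0.5 ug/mL rabbit anti-H3K9me1 antibody.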
# ALDH1A1 block = qHTS Assay for Inhibitors of Aldehyde Dehydrogenase 1 (ALDH1A1); Purified ALDH1A1, NADH fluorescence, propionaldehyde substrate; Potency, µM (series often up to 75.3 µM), without a hit: at the top dose activity, negative = inhibition, actives largely listed as inhibitors; hit rate 7.3% among 220,000; active = well fitted inhibition curve with a large enough effect, not every such curve was filed as active; inconclusive = small, poorly fitted or top-dose-only effect, or another doubt; inactive = no such curve, though single readings can be large or run the other way;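 note: potency is the fitted concentration of half-maximal effect; plate controls were no enzyme wells and a reference inhibitor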
# KDM4E inh = qHTS Assay for Inhibitors of Human Jumonji Domain Containing 2E (JMJD2E). Lysine-specific demethylase 4E (Homo sapiens), B2RXH2. JMJD2E catalytic domain, FDH-coupled NADH fluorescence (FDH is formaldehyde dehydrogenase). Potency, µM (highest dose often 57.1 µM), for inactives: at the highest dose activity change, negative = inhibition, usual class: inhibitors. hit rate 1.6% among 230,000. AID 2147, 2009; active = well fitted inhibition curve with a large enough effect, not every such curve was filed as active; inconclusive = small, poorly fitted or top-dose-only effect, or another doubt; inactive = no such curve, though single readings can be large or run the other way;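 note: potency is the fitted concentration of half-maximal effect; 0% = wells with enzyme and -100% = buffer wells without enzyme; nearly all actives have a fitted effect of over 50% in size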
# Target sequence (B2RXH2 1-337 limits assumed): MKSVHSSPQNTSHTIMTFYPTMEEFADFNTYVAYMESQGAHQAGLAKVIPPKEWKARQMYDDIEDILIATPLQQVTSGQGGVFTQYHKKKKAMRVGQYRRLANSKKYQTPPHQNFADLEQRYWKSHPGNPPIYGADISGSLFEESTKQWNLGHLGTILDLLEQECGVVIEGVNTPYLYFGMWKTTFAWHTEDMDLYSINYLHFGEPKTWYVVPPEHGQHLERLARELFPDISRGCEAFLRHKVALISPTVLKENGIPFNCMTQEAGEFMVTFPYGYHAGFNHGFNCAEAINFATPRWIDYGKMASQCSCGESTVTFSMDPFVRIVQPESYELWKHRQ
# Sfp PPTase inh = qHTS Assay for Inhibitors of Bacillus subtilis Sfp phosphopantetheinyl transferase (PPTase); 4'-phosphopantetheinyl transferase ffp (Bacillus subtilis), Q9F4F7; Biochemical Sfp PPTase activity, qHTS; Potency, µM, inactives show largest response in the series, negative = inhibition, hits mostly inhibitors; hit rate 3.5% among 310,000; AID 1490, 2009;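 note: the enzyme is Sfp with the accession as filed and its product quenches rhodamine fluorescence; potency is the fitted concentration of half-maximal effect; 0% = enzyme reaction without inhibitor and -100% = no enzyme wells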
#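 Sfp 15 nM + cpd, 15 min RT; start w/ rhodamine-CoA 5 uM, BHQ-2-YbbR 12.5 uM (final); 50 mM Hepes pH 7.6, 10 mM MgCl2, 0.01% NP-40, 0.01% BSA; read 525/598 nm at 0 and 30 min.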
# miR-21 act = qHTS Assay for Modulators of miRNAs and/orActivators of miR-21; HeLa miR-21 FLuc reporter, luciferase, 48 h; Potency, µM (doses to about 38.3 µM), for inactives: at the highest dose activity change, positive = activation, hits mostly activators; 340,000 tested, under 10 active; AID 2288, 2010;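 note: % of control where 0% means no effect; miR-21 action dims this reporter so a rising signal means less miR-21 action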
#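 HeLa cells endogenously expressing miR-21, stably carrying CMV-driven firefly luciferase with a downstream miR-21 binding site, 2000 cells/well. Titrations up to approximately 40 uM, 48 hours; luciferase luminescence read.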
# Lamin A splicing = qHTS Assay for Modulators of Lamin A Splicing. Potency, µM (doses to about 46.1 µM), for inactives: at the highest dose ratio change, negative = inhibition, actives largely listed as inhibitors. AID 1487, 2009. HeLa LMNA splicing GFP/RFP minigene ratio, 48 h. hit rate 0.01% among 200,000; active = well fitted inhibition curve with a large enough effect in the signal ratio, with a control signal flat, not every such curve was filed as active; inconclusive = small, poorly fitted or top-dose-only effect, or effect the other way, or a change in a side signal; the % refers to the signal ratio; note: potency is the fitted concentration of half-maximal effect; % is set by controls: 0 for no effect and ±100 for the full control effect
#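 S3 HeLa cells stably expressing lamin A-EGFP splicing minigene plus DsRed2, 600 cells/well, 48 h compound exposure at 37C. Laser-scanning cytometry; analysed as GFP (500-530 nm)/RFP (575-640 nm) total intensity ratio; 0.5% DMSO vehicle.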
# An asterisk follows results filed as active; ? = inconclusive; / = no result given; [ ] = dose if it differs, or a comment. This is a sample that favours compounds with a hit; in the whole collection about 13% have one here. Unless noted, calls come from the whole dose curve; as a rule, active = well fitted curve in the direction sought with a large enough effect; inconclusive = small, poorly fitted or top-dose-only effect, or another doubt; inactive = no such curve, though single readings can be large; an effect the other way counts as inactive or inconclusive.
SMILES,G9a block,ALDH1A1 block,KDM4E inh,Sfp PPTase inh,miR-21 act,Lamin A splicing
O=C1Nc2ccccc2C(=O)N2C[C@@H](O)C[C@H]12,4%,/,/,3%,-7%,/
COc1ccc(-c2coc3c(CN4CCCCC4)c(O)c(CN4CCCCC4)c(O)c3c2=O)cc1,-21%[12.7 µM],21%,?,16µM*,-8%,4%
N#C/C(=C\c1cn(CC(=O)O)c2ccccc12)C(=O)NCc1ccccc1,45µM*,/,/,3%,-5%,/
Cc1ccc(C)c(N2CCN(c3nc4ccccc4c4nc(CCn5nc(C)cc5C)nn34)CC2)c1,-1%[59 µM],/,/,/,2%,/
CNC(=O)c1cc2cc(OC)ccc2oc1=O,13%,?,?,12%,-3%,11%
COc1ccccc1NC(=O)CN1CCN(C2c3ccccc3-c3ccccc32)CC1,/,-11%,3%,?,-4%,-15%
O=S(=O)(c1ccc(NC(=S)Nc2ccc3c(c2)OCO3)cc1)N1CCOCC1,?,22µM*,-20%,-43%,-38%,5%
C=CCSc1nnc(-c2cc3c(C(F)(F)F)nn(C)c3s2)n1C,71µM*,?,0%,12%,-6%,7%
Cc1c(O)c(O)cc2c1oc1c3ccccc3oc(=O)c21,/,-13%,?,-11%,/,/
N#Cc1cc([N+](=O)[O-])cnc1N(CCO)CCO,7.1µM*,-1%,-5%,12%,-1%,-7%
O=C(CC1SC(=O)N(c2ccccc2)C1=O)Nc1ccc(Cl)cc1 (stereo not drawn),45µM*,/,7%,-19%,-36%,/
Cc1onc(-c2ccccc2)c1-c1csc(N/N=C/c2ccccc2)n1,/,?,?,-10%,3%,/
O=C(c1ccc(CS(=O)Cc2ccccc2Cl)o1)N1CCN(c2ccccn2)CC1 (stereo not drawn),9%,/,/,17%,8%,/
COc1ccc(-c2nnc(SCC(=O)N(C)Cc3ccccc3)o2)cc1OC,-2%[59 µM],/,/,/,?,/
O=c1[nH]c2ccccc2c2oc(CCl)nc12,35µM*,?,?,6.3µM*,4%,/
CC(=O)N/C(=C\c1ccccc1)C(=O)NC(C)C(=O)O (stereo not drawn),56µM*,-3%,-8%,12%,-1%,17%[46 µM]
CC(=O)C1=C(O)C(=O)N(CCCn2ccnc2)C1c1ccc(Br)cc1 (stereo not drawn),?,1%,9%,11%,0%,-8%[46 µM]
COc1ccccc1CCNC(=O)CCc1c(C)c2cc3c(C)coc3cc2oc1=O,-21%[59 µM],/,/,/,-15%,/
Cn1nc(C(=O)NCc2ccccc2)c2ccccc2c1=O,-30%[12.7 µM],20µM*,-1%,1%,-3%,4%
Nc1c(C(=O)N2CCOCC2)sc(=S)n1-c1ccccc1,2.2µM*,8.9µM*,-5%,-87%,-10%,-9%
CCC(CC)NCC(O)COc1ccc(Br)cc1 (stereo not drawn),-42%,?,?,-15%,4%,/
COC(=O)c1ccccc1NC(=S)N(Cc1ccc2c(c1)OCO2)Cc1cc2ccc(OC)cc2[nH]c1=O,0.28µM*,?,-10%,-2%,22%,-14%
COc1ccc(-c2cn(CCO)c(-c3ccc(Cl)nc3)n2)cc1,13%[2.33 µM],/,/,/,/,/
Cc1ccc(NC(=O)CC2C(=O)OCC3CCCCN32)cc1Cl (stereo not drawn),?,?,0%,7%,-3%,-2%
COc1ccc(CN(C2CCCC2)S(=O)(=O)c2ccc(-n3cnnn3)cc2)cc1OC,8%[59 µM],1.8µM*,4%,4%,-2%,?
SMILES,G9a block,ALDH1A1 block,KDM4E inh,Sfp PPTase inh,miR-21 act,Lamin A splicing
O=C(Nc1ccn(Cc2c(F)c(F)cc(F)c2F)n1)c1cccc(Cn2cc([N+](=O)[O-])cn2)c1,?,-4%,-1%,32µM*,17%,7%
CCCCn1c(N)c(N(CCOC)C(=O)c2cc3c(s2)CCC(C)C3)c(=O)[nH]c1=O (stereo not drawn),35µM*,/,/,/,/,/
CCN1CCc2nc(SCC(=O)Nc3ccc(OC)cc3)c(C#N)cc2C1,?,?,?,-1%,-21%,?
O=C(c1ccco1)N1CCC2(CC1)CN(c1ccccc1)C2,23%[12.7 µM],14µM*,/,-25%,/,/
Nc1nnc(CCS(=O)(=O)c2ccc(Cl)cc2)s1,5%[12.7 µM],7%,0%,0%,-3%,-2%
CNC(=O)c1cc2cc(OC)ccc2oc1=N,56µM*,?,?,-20%,-9%,1%
CCOc1ccc(NC(=O)CSc2nc(=O)n(CCCN3CCOCC3)c3c2CCC3)cc1,10%,/,/,/,/,/
COc1ccc(C(=O)NCc2ccc3c(c2)cc(C)n3C)cc1,/,?,?,-5%,-9%,/
CCOC(=O)Cn1c2ccc(F)cc2c2nc(C)sc21,-47%,?,4%,-12%,-1%,10%[46 µM]
CCOC(=O)c1c(NC(=O)COC(=O)Cn2cnc3ccccc32)sc2c1CCC(C)C2 (stereo not drawn),19%[59 µM],7.9µM*,-25%,-18%,-14%,7%
Cc1nc2ccccn2c1C(=O)OCC#N,27%,16µM*,10%,27%,-1%,?
Cc1ccc(C(=O)NCCc2ccc(Cl)cc2)cc1-n1c(C)nc2cccnc21,8%[59 µM],/,/,/,9%,/

# Bioassay records (PubChem)
